# Laboratory results as given in PubChem BioAssay.
# Active and inactive are the calls of the source.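 The calls were made as follows: active = compounds whose cell count with miR-34 switched on is under 0.7 times the count with it off; inactive = the rest.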
# Test: sensitizers of A549 cells to miR-34 induction, primary screen, imaging, A549 dox-inducible miR-34, nuclei and caspase counts (AID 1347080); also: test concentration not given here
# Conditions: A549 miR-34 inducible, Hoechst nuclei count, 48 h
# [1] = stronger effect = lower value, cell number ratio, induced over uninduced
# [2] = measured here: relative caspase fold change +Dox/-Dox
# [3] = measured here: total cells with miR-34 induction, stronger effect = lower value
# [4] = measured here: total cells without miR-34 induction
Structure (SMILES),fold change [1],fold change [2],cell count [3],cell count [4]
CCCC1([C@@H](O)C/C=C/[C@H]2[C@H](O)CC(=O)[C@@H]2CCCCCCC(=O)O)CCC1,0.95 (inactive),1.46,5970,6280
CCCCCC/C=C\CCCCCCCC(=O)OCC,0.904 (inactive),1.03,5560,6150
CCCC/C=C\CCCCCCCC(=O)OC,1.02 (inactive),0.704,5700,5570
CC(C)=CCC/C(C)=C/CC/C(C)=C/CC[C@]1(C)CCc2c(C)c(O)c(C)c(C)c2O1,0.928 (inactive),0.656,5490,5920
CCCCC[C@H](O)/C=C/[C@@H]1[C@H](C/C=C\CCCC(=O)O)[C@H](O)C[C@H]1O,0.921 (inactive),1.6,5020,5450
CCCC1([C@@H](O)C/C=C/[C@H]2C(O)CC(=O)[C@@H]2CCCCCCC(=O)OC)CCC1 (stereo not given in full),1.02 (inactive),1.54,6030,5910
CCCCCC(=O)CC[C@H]1[C@H](O)CC(=O)[C@@H]1CCCCCCC(=O)O,0.94 (inactive),1.43,5620,5980
OC[C@H]1NC[C@H](O)[C@@H](O)[C@@H]1O,0.965 (inactive),0.787,5000,5180
CCCCC[C@H](O)/C=C/[C@@H]1[C@@H](C/C=C\CCCC(=O)NCCO)[C@@H](O)C[C@H]1O,0.899 (inactive),1.5,5200,5780
O=C(O)CCC/C=C\C[C@H]1[C@@H](/C=C/[C@@H](O)CCc2ccccc2)[C@H](O)C[C@H]1O,0.969 (inactive),0.334,5150,5310
CC1=C(CC/C(C)=C/CCC2C=CC(C3=CC(=O)OC3O)OC2O)C(C)(C)CCC1 (stereo not given),0.908 (inactive),0.704,1170,1290
CC/C=C\C/C=C\C/C=C\CCCCCCCC(=O)OCC,0.898 (inactive),0.639,5180,5770
CC#CCC(C)[C@H](O)/C=C/[C@@H]1[C@H]2C/C(=C\CCCC(=O)O)C[C@H]2C[C@H]1O (stereo not given in full),0.896 (inactive),1.12,5570,6220
CCCCCCCC/C=C\CCCCCCCC(=O)Nc1c(C(C)C)cccc1C(C)C,0.999 (inactive),0.853,5690,5700
O=C(O)CCC/C=C\C[C@@H]1[C@@H](CCC(=O)CCc2ccccc2)[C@H](O)C[C@@H]1O,0.934 (inactive),1.4,5970,6390
CCCCC/C=C\C/C=C\C/C=C\C/C=C\CCCC(=O)SCC(O)CO (stereo not given),0.986 (inactive),0.486,5460,5540
CCCCC[C@H](O)/C=C/[C@H]1C2CC(CO2)[C@@H]1C/C=C\CCCC(=O)O (stereo not given in full),0.956 (inactive),0.835,5400,5650
O=C(O)c1c[nH]c2c(ccc3cccnc32)c1=O,0.93 (inactive),0.866,5740,6180
CCCCC[C@H](O)/C=C/[C@H]1C(=O)C[C@H](O)[C@@H]1C/C=C/CCCC(=O)O,0.96 (inactive),1.11,5890,6130
CCCCC/C=C/C=C1/C(=O)C[C@H](O)[C@@H]1C/C=C\CCCC(=O)O,1.04 (inactive),1.03,6090,5880

Structure (SMILES),fold change [1],fold change [2],cell count [3],cell count [4]
CC(C)[C@H](O)CC[C@@H](C)[C@H]1CC[C@H]2[C@@H]3CC=C4C[C@@H](O)CC[C@]4(C)[C@H]3CC[C@]12C,0.898 (inactive),0.825,5260,5860
O=C(O)CCC/C=C\C[C@H]1[C@@H](O)CC(=O)[C@@H]1/C=C/[C@@H](O)COc1cccc(C(F)(F)F)c1,1.01 (inactive),1.13,6530,6490
CC(C)=CCC/C(C)=C/CC/C(C)=C/C(O)P(=O)(O)O (stereo not given),0.968 (inactive),0.767,5800,5990
CCC(C)[C@H]1O[C@]2(C=C[C@@H]1C)C[C@@H]1C[C@@H](C/C=C(\C)[C@@H](OC3C[C@H](OC)C(O[C@H]4C[C@H](OC)[C@@H](NC(C)=O)[C@H](C)O4)[C@H](C)O3)[C@@H](C)/C=C/C=C3\CO[C@@H]4[C@H](O)C(C)=C[C@@H](C(=O)O1)[C@]34O)O2 (stereo not given in full),1.03 (inactive),0.79,4370,4250
CCCCC[C@H](O)/C=C/[C@@H]1[C@H]2C/C(=C\CCCC(=O)O)C[C@H]2C[C@H]1O,0.922 (inactive),1.13,6140,6660
CCCCC[C@H](O)/C=C/[C@H]1[C@H](O)CC(=O)[C@@H]1C/C=C\CCCC(=O)OCC(O)CO (stereo not given in full),0.945 (inactive),0.932,5540,5860
CC(C)CCOc1ccc(NC(=S)Nc2ccc(OCCC(C)C)cc2)cc1,0.881 (inactive),0.401,4560,5170
CC(C)CCC[C@@H](C)[C@H]1CC[C@H]2[C@@H]3CC(=O)[C@@]4(O)C[C@@H](O)CC[C@]4(C)[C@H]3CC[C@]12C,0.89 (inactive),2.89,5340,6000
CCCCC[C@H](O)/C=C/[C@@H]1[C@@H](C/C=C\CCCC(=O)NCC)[C@@H](O)C[C@H]1O,0.749 (inactive),1.63,5570,7440
CCCCCCCCCCCCCCCC(=O)NC(CO)CO,0.966 (inactive),0.974,5260,5440
CCCCCCCCCCCCCCNC(=O)C1CCCCC1,0.905 (inactive),0.661,4920,5430
CC(C)(CCCCCCCCCCC(C)(C)CC(=O)O)CC(=O)O,0.985 (inactive),0.985,6090,6180
CCCCC[C@@H](O)/C=C/[C@@H]1[C@@H](C/C=C\CCCC(=O)O)[C@@H](O)C[C@H]1O,0.977 (inactive),1.24,5960,6100
CN(C)C(=O)CCSC(SCCC(=O)O)c1cccc(/C=C/c2ccc3ccc(Cl)cc3n2)c1 (stereo not given),1 (inactive),1.76,5360,5340
CCCCC[C@H](O)/C=C/[C@@H]1[C@@H](C/C=C\CCCC(=O)OC(C)C)[C@@H](O)C[C@H]1O,0.994 (inactive),1.14,5380,5420
CCCCCCCCCCCCCCCCOC[C@H](COP(=O)([O-])OCC[N+]1(C)CCCC1)OC(C)=O,0.82 (inactive),1.31,5250,6400
CCCCCCCCCCCCCCCCC(=O)NCCO,1.04 (inactive),0.673,6030,5800
CC/C=C\C/C=C\C/C=C\CCCCCCCC(=O)NCCO,1.05 (inactive),0.865,5950,5670
CCCCCCCCCCCSCC(=O)O,1.05 (inactive),1.04,6160,5890
O=P(O)(O)O[C@H]1[C@@H](O)[C@H](O)[C@@H](OP(=O)(O)O)[C@H](OP(=O)(O)O)[C@H]1O,0.877 (inactive),1.8,5820,6630

Structure (SMILES),fold change [1],fold change [2],cell count [3],cell count [4]
O=C(O)CCC/C=C\C[C@@H]1C(=O)C[C@@H](O)[C@@H]1/C=C/[C@@H](O)CC1CCCCC1,1.22 (inactive),0.461,7070,5800
CCCCC[C@H](O)/C=C/[C@H]1C(=O)C[C@H](O)[C@@H]1C/C=C\CCCC(=O)OC,0.892 (inactive),0.761,5010,5620
CCCCCC(=O)CC[C@H]1[C@H](O)CC(=O)[C@@H]1C/C=C\CCCC(=O)O,0.975 (inactive),1.25,6140,6290
CCC(O)/C=C/C=O (stereo not given),0.941 (inactive),1.21,5860,6230
CCCCC[C@H](O)/C=C/[C@@H]1[C@H]2CC(CCCCC(=O)O)O[C@H]2C[C@H]1O (stereo not given in full),0.937 (inactive),1.39,6700,7150
CCCCCCCC/C=C\CCCCCCCC(=O)NCCS(=O)(=O)O,0.992 (inactive),0.63,6150,6200
CCCCC[C@H](O)/C=C/[C@H]1[C@H](O)CC(=O)[C@@H]1CCCCCCC(=O)NCCO,0.954 (inactive),1.4,5990,6270
CCCCCCCCCCCCCCCC(=O)NC[C@@H](C)O,1.02 (inactive),0.848,6270,6160
CCCCC/C=C\C/C=C\CCCCCCCC(=O)O[C@H](COC(=O)CCCCCCCCCCCCCCC)COP(=O)(O)OCCN,0.789 (inactive),0.779,4540,5760
CCCCCCCCCCCCC/C=C/[C@@H](O)[C@H](COP(=O)(O)O)NC(=O)CCCCCCC,1.01 (inactive),0.912,5610,5550
COc1ccc(C2=N[C@@H](c3ccc(Cl)cc3)[C@@H](c3ccc(Cl)cc3)N2C(=O)N2CCNC(=O)C2)c(OC(C)C)c1,1.1 (inactive),0.974,4290,3920
CCOC(=O)/C=C/[C@H](CC(C)C)NC(=O)[C@H](CO)NC(=O)[C@@H](NC(=O)c1cccc(O)c1C)C(C)C,0.61 (active),0.781,3640,5980
Cc1c(C)c2c(c(C)c1O)CCC(C)(CCCC(C)C(=O)O)O2 (stereo not given),0.962 (inactive),0.303,5890,6120
C=CCN(C)CCCCCCOc1ccc(C(=O)c2ccc(Br)cc2)c(F)c1,1.01 (inactive),0.704,5700,5660
CCCCC1C(=O)CC[C@H]2[C@@H]1CC(=O)[C@@H]2C/C=C\CCCC(=O)O (stereo not given in full),1.07 (inactive),1.48,5940,5580
COc1ccc2c(c1)c(CC(=O)Nc1ccc(NC(C)=O)cc1)c(C)n2C(=O)c1ccc(Cl)cc1,1.05 (inactive),1.43,5880,5610
CC(C)Oc1ccc(C(=O)c2ccc(NC3=NCCN3)cc2)cc1,1.07 (inactive),0.773,6020,5650
CCCCC[C@H](O)/C=C/[C@@H]1c2cc(CCCCC(=O)O)n(-c3ccccc3)c2C[C@H]1O,0.958 (inactive),1.14,6340,6620
CCCCCNC1=C(c2cn(C)c3ccccc23)C(=O)N(C)C1=O,0.981 (inactive),1.69,6020,6140
CCCCCC(=O)CC[C@H]1C=CC(=O)[C@@H]1C/C=C\CCCC(=O)O,0.899 (inactive),1.77,5230,5820
